Measured values taken from PubChem BioAssay AID1508600 (Functional Genomics Laboratory (NCATS/FGL), 2020).
Screen size: about 53,000 sequences; about 3,700 (7%) were called active. Many of the other results were omitted from the sample, so actives are more common in it than they were. A number with no mark means an inactive call.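 How the source made its calls: active means gene knockdowns whose robust z-score for IL-1 alpha signal is at least 2 or at most -2, so actives lie on both sides; inactive means the rest.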

Experiment: Components of the Cytosolic LPS Sensing Pathway: Gene Identification via Genome-wide siRNA Screen;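 further: robust z of the log signal after scaling to non-targeting control siRNA wells of the plate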
Conditions: RAW264.7 macrophages, IL-1a HTRF, actives lie on both sides, screened at 100 nM (by protocol), cells primed 5 h with Pam3CSK4 first
How it was run: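 RAW264.7 mouse macrophages reverse-transfected with single siRNAs (100 nM final) for 48h, primed with Pam3CSK4 for 5 hours, then transfected with LipidA for 24 hour. Supernatant IL-1a read by HTRF; values normalized to negative-control median, log-transformed robust z-scores.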

| Sequence | z-score |
| --- | --- |
| GGAUGAUGAAGUCAAAUUUTT against Slc26a5 | 0.0656 |
| GGACUGACUCUUUUUUAACTT against Uba3 | -0.697 |
| CCUAGAAGCUAAUUACCAATT against Saa4 | -0.946 |
| GGCUACAGCAAGAAGACUUTT against Ctsw | 3.08 (active) |
| CCCUAAUUCAUUAGCUAUATT against Dhdds | 0.111 |
| GGACGAUCAUGACAAGAUGTT against Psmb2 | -2.35 (active) |
| GCUGUGCCCUAAAGACUGGTT against Clec2m | 2.27 (active) |
| GGGUAUUUUACCACUACUUTT against Psg23 | 0.32 |
| CCAUCAGGGUUACAAGUACTT against 6030458C11Rik | -2.46 (active) |
| CGGCUUUGAAGUGGUGUAUTT against Smad9 | 1.66 |
| GCCCAUGUUAGAGGUUUUGTT against Rsph3a | 0.838 |
| GCCAAACAUUGGUGGACAUTT against H2-D1 | 0.835 |
| GCAACUUGGGAACUCUUUGTT against Pnpla7 | -1.77 |
| CGGCAUGUCCUUCAUCGCUTT against Proser2 | -2.89 (active) |
| GGACUUUGCCCUGGAUUCUTT against Cnot1 | -0.216 |
| CCACGUAGGUAAGUGUAGGTT against Oard1 | 0.81 |
| GGCACAUCACUGCUUACCUTT against Rce1 | -1.73 |
| GGUUGCCAAUGACACUCGGTT against Trak2 | -0.342 |
| CGUACUCUUUCUUUAAUCCTT against Umod | -0.622 |
| GCUCUCCUUGAUCGAGAGATT against Spryd7 | -2.65 (active) |
| CGGGAAGUAGUGCAACACCTT against Taldo1 | -0.902 |
| GGCUGCUUAACCUUGAUAATT against Lrrd1 | 0.529 |

| Sequence | z-score |
| --- | --- |
| GCACCUCCACAAGAAUGAATT against Six2 | 0.466 |
| GGCAAUCAGCAUACCAACUTT against Thbs2 | -1.87 |
| GCAAGACAAGUUCUACGAUTT against Csad | 1.83 |
| GGCCUGGGAAGUGAACAAATT against Faah | -0.721 |
| CCUGAAAAGCUAUUGGGUATT against Baat | -0.196 |
| GCAAUCGAGCUGAAACUAGTT against Hat1 | 0.721 |
| GGAUGACCAUGAAAGCUGUTT against Vps13b | 1.87 |
| GCUGGUUAUUCUCUUAUAGTT against Cavin2 | 1.97 |
| GGGUCCUAAAAAUUCAAUUTT against Decr2 | -0.106 |
| GGACUACCAGUUUUACAUCTT against Ssr1 | 1.25 |
| GGCCUAGCAAGGGAUUUUATT against Cep85 | -2.02 (active) |
| GCAAAUUCACCGGAAAAUGTT against Sorbs3 | 1.04 |
| GCUCAUUCCAGGUAUCUGATT against Fcna | -1.19 |
| GGCUGUUACAUUCUAUAUUTT against Kif5c | -0.13 |
| CGAAAGCACACACGUAGAATT against Erdr1 | 0.391 |
| UAUACCUUAGUGCUGAGGGTT against Olfr736 | -1.02 |
| GGUAUCAGUAGCUGAUGUGTT against Pde8a | 1.36 |
| GGUCUCUUUCAUGCUCGCATT against Agr3 | 3.06 (active) |
| GGUUGGUCAGAUGAAGGGUTT against Adgrf3 | -0.638 |
| GGCAAAAAGGGAUGUUACCTT against Map1lc3b | -0.221 |
| CCUACACUAAAAUUCACCATT against Muc15 | -0.549 |
| GGGAGGAGAGUGAUUGAGATT against A730013G03Rik | 0.682 |

| Sequence | z-score |
| --- | --- |
| GCGAGAGUUUUUCUUCAACTT against Hoxc11 | 0.385 |
| GCAUUUCGAAGUGCCCUUGTT against Gpr146 | 1.22 |
| GGCAGCAGGAUGCAGAAAUTT against Ngef | -2.43 (active) |
| GGUUAAACUUGGUGAAUUATT against Kcnj16 | 0.901 |
| GCGAUACAACUCUUAUGACTT against Dennd5b | -0.521 |
| CCAUUGAAAAACUGGACAGTT against Olfr1463 | 3.26 (active) |
| GGAUCUCGAAGUUACUGCATT against Dnajc5b | 1.77 |
| GGAAGUCGGGCAAAUACAATT against Tacstd2 | 5.77 (active) |
| GGUUGUCUGGAAUUUCCAUTT against Immp2l | 3.81 (active) |
| GACCAACCCUCACUAAGCUTT against Tcstv3 | -0.364 |
| GGAGCGCGUGAAACUGUCUTT against Fbxw4 | -0.752 |
| CCUUGUAAGUGAGAUCCGATT against Olfr118 | 1.38 |
| GGAUUUGAAAUAGGAAUAGTT against Sh3yl1 | 0.689 |
| CCCUUAAGUCUUUUUCCUATT against Celf2 | -1.09 |
| GGAUUGACAGUGGUCUAUATT against Copz1 | -0.294 |
| GGCAAAAUGAAGAAGCUGATT against Hdac6 | -1.3 |
| GGAUUAUGGGAAUUAACUATT against Mpdz | 1.06 |
| GGCAGCUGAAGAUUAUGGATT against Tagln | 0.837 |
| GGAACGAAUUUUAGAUGCATT against Rbbp8 | 1.14 |
| CGACCAGCUUCUAGUGCUUTT against Pcdha8 | -0.431 |
| GGAAAGAAUGAGGAUGUGGTT against Pitx2 | -2.07 (active) |
| GCGCAAAGUCGAAUCCAGUTT against Vgll1 | -0.156 |

| Sequence | z-score |
| --- | --- |
| GCUAUGUAACACACCGCUGTT against Ticam1 | -1.24 |
| GGAGGUUGUGAUCUUGAAATT against Tbc1d23 | -0.000244 |
| GGUUUUGCCAAGGACGCAGTT against Ngf | 0.124 |
| GGAAGAGCAUAAAAUGUCATT against Trps1 | -0.695 |
| UAUUCUAUCCGAACACCUUTT against Gm4884 | 2.19 (active) |
| GCUGUGUCACUACUUCGAUTT against Rpp40 | 1.32 |
| CCAGAUGCUCGAUUCAGUGTT against Crim1 | -0.44 |
| GGUAUUUAGGUUGAUAACATT against Kbtbd8 | -0.206 |
| GGCCCAGCAUGCAAGUUAUTT against Sh2d2a | 2.17 (active) |
| GGAGAAGAGUCAAGAGCUCTT against Vxn | 0.103 |
| GGGACUAUAAGGAACCAGGTT against Fmo3 | -0.35 |
| CCCAGCUCAGGUUUCUAUGTT against Dact2 | 0.0333 |
| CCUUCUUGAAAACUCCAAGTT against Lum | -0.862 |
| CGGAGGUGGCUAUAAAAAUTT against Sik2 | 0.0967 |
| GGUCCAAGAAGACAAUGCUTT against Cga | -0.102 |
| GUUCUAGGCCUCCUGAAGCTT against Dohh | -0.808 |
| GGAGCUGAGGAAAAAGAUUTT against Uhrf1 | -0.993 |
| GCACUACAUUGUGGCUGUCTT against Itpr3 | -2.57 (active) |
| GGCUUGUUUCCAAAAUAGGTT against Rflna | 0.327 |
| GGUGGUAUCUGUAUUCUAUTT against Olfr1106 | 2.6 (active) |
| GGUAAAAUUCCAGAGUUGUTT against Serpinb9 | -0.412 |
| GGAAAUUGUCUUUGGCUUUTT against Otop1 | -0.0923 |

| Sequence | z-score |
| --- | --- |
| GGACGACAACGACAUCAUGTT against Sfrp2 | 0.475 |
| GGUACAAUACAUUCAAACATT against Serpinb6c | -0.82 |
| GGUUUUACUGUAGACCUUUTT against Hnrnpa1 | 0.542 |
| GCAAUUUAAGUUUAGGAGATT against Heatr1 | -0.215 |
| GCUGGUAAACAUAGGUGGCTT against C1qtnf4 | 2.18 (active) |
| GGCACUUCUUAAUCCCACATT against Nfe2 | -2.41 (active) |
| CCCUCAACCUCCAACCACATT against Ceacam1 | -2.15 (active) |
| GCGUGAACGGAUAAAAAAUTT against Figla | 1.09 |
| GCCCUUAGCUGCAUGAAUUTT against Laptm4b | -0.661 |
| CCUCCAGAUAAGAAUGUGCTT against Fnip1 | -1.34 |
| GGCAACAGUACCAAAGACATT against Rps24 | 0.483 |
| CCAUUUUUCCUACGUGGGUTT against Zfand2a | 0.449 |
| GGCUGGUUGGAAGGAAAAUTT against Ints6l | 2.1 (active) |
| CCAUACAUAUAGACAAUCCTT against AY358078 | 0.796 |
| ACGAUAUGUUGACCUUGGCTT against Cyp2c67 | -0.274 |
| GGUAUCAUCUAUAGAGACUTT against Prkch | -0.265 |
| GUGAAGAAAGCACUGUUGATT against Olfr978 | 0.387 |
| GCAACAAUCUAACCUCAGATT against Mela | -2.3 (active) |
| GGAAGAAACUGAGAAACUGTT against Fam205c | 0.48 |
| GGAAAGCCACUGUGUAAAATT against Armc9 | 0.594 |
